Measurements taken from PubChem BioAssay (Tox21).
Values joined by “and” are separate entries in the source; they are usually repeats but may differ in a detail not shown here. Identical values can stand only once. Inconclusive results are not listed. Entries that show only a call come without a potency. Unmarked numbers belong to inactive results. Active and inactive are the calls of the source. The call rests on the fitted dose curve; in most records, active means well fitted activation curve with a large enough effect in the signal ratio in the repeat runs (not every such curve was filed as active); inconclusive means weak or mixed curves, or effect the other way; inactive means no such curve, though single readings can be large or run the other way; the % refers to the signal ratio.

Test: qHTS assay for small molecule agonists of the antioxidant response element (ARE) signaling pathway (AID 743202)
Details: HepG2 ARE-bla reporter, beta-lactamase FRET, 16 h; series mostly up to 73.3 µM; activation: at the top concentration
Text: U.S. Tox21 Program National Center for Advancing Translational Sciences [NCATS] NIH Chemical Genomics Center [NCGC] U.S. Environmental Protection Agency [EPA] National Institutes of Environmental Health Sciences [NIEHS] National Toxicology Program [NTP] U.S. Food and Drug Administration [FDA] Tox21 Assay Overview: Oxidative stress has been implicated in the pathogenesis of a variety of diseases ranging from cancer to neurodegeneration. The antioxidant response element (ARE) signaling pathway plays an important role in the amelioration of oxidative stress. The CellSensor ARE-bla HepG2 cell line (Invitrogen) can be used for analyzing the Nrf2/antioxidant response signaling pathway. Nrf2 (NF-E2-related factor 2) and Nrf1 are transcription factors that bind to AREs and activate these genes. The CellSensor ARE-bla Hep G2 cell line contains a beta-lactamase reporter gene under control of the Antioxidant Response Element (ARE) stably integrated into HepG2 cells. The activation of the report gene under culture conditions can be detected by fluorescence intensity. This cell line has been used to screen the Tox21 10K compound library to identify agonists that induce oxidative stress.
Tox21 Assay Protocol Summary: The ARE-bla cells were dispensed at 2,000 cells/5 ul/well in 1536-well black wall/clear bottom plates using a Multidrop dispenser. After the assay plates were incubated at a 37 C/5% CO2 incubator for 5 hours, 23 nL of compounds dissolved in DMSO, positive controls or DMSO only was transferred to the assay plate by a pin tool. The plates were incubated at 37 C for 16 hours. After 1 uL of LiveBLAzer B/G FRET substrate was added using a Flying Reagent Dispenser, the plates were incubated at room temperature for 2 hours, and fluorescence intensity was measured by an Envision plate reader.
Potency means the concentration at half of the fitted maximal effect.

Row | SMILES | activation | Potency
1 | Cc1ccncc1 | -4.21% [at 94.8 µM] | 
2 | O=C(NCC1CCCCN1)c1cc(OCC(F)(F)F)ccc1OCC(F)(F)F (stereo not given) | -5.31% | 
3 | COc1ccc(N)c(OC)c1 |  | inactive
4 | Nc1nc(N)c2nc(-c3ccccc3)c(N)nc2n1 |  | 31 µM (active) and 30.6 µM (active) and 23.7 µM (active)
5 | Cc1cc(C)c(O)c(C)c1 | 7.37% | 
6 | Oc1ccc(Cc2ccccc2O)cc1 |  | 30.6 µM (active)
7 | CC(=O)OC(C)(C)C1CC=C(C)CC1 (stereo not given) | -4.58% | 
8 | NC(N)=S |  | inactive
9 | Cc1ccccc1C=O | -2.23% | 
10 | NC1CCCCC1N (stereo not given) |  | inactive
11 | CN=C(NC#N)NCCSCc1nc[nH]c1C |  | inactive
12 | CC/C(C)=N/O |  | inactive
13 | O=C(Cl)c1ccc(C(=O)Cl)cc1 |  | inactive
14 | O=C(O)C1=NN(c2ccc(S(=O)(=O)O)cc2)C(=O)C1 |  | inactive
15 | C=C(C)CC(C)(C)C | 0.792% | 
16 | OCC(O)CS (stereo not given) |  | inactive
17 | CCCCCCCCCCCC(=O)N(C)CC(=O)O | -3.99% [at 8.36 µM] | 
18 | CC(=O)CC(=O)N(C)C |  | inactive
19 | CC(C)c1ccc(C(C)C)cc1 |  | inactive
20 | NCCNCCNCCN |  | inactive

Row | SMILES | activation | Potency
21 | Cc1cc(CC(=O)O)n(C)c1C(=O)c1ccc(Cl)cc1 | -0.747% | 
22 | CCn1cc(C(=O)O)c(=O)c2cc3c(cc21)OCO3 | 1.41% [at 94.8 µM] | 
23 | CC(=O)OC/C=C(\C)CCC=C(C)C |  | inactive
24 | O=C(O)Cc1c[nH]c2ccccc12 | 0.296% | 
25 | O=[N+]([O-])c1ccccc1C(F)(F)F | 13.1% | 
26 | OB(O)O |  | inactive
27 | CN1CCCC1=O |  | inactive
28 | OCCOCCOCCOCCOCCO | -2.9% [at 94.8 µM] | 
29 | C1CCCNCC1 |  | inactive
30 | CS(=O)(=O)c1ccc(Cl)cc1 |  | inactive
31 | CCCCCCCCC(=O)O |  | inactive
32 | CC(=O)OCCC(C)C |  | inactive
33 | OCc1ccc(Cl)cc1Cl |  | inactive
34 | CCc1cccc(O)c1 | -15.4% [at 94.8 µM] | 
35 | O=[N+]([O-])c1cc(C(F)(F)F)ccc1Cl |  | inactive
36 | C[n+]1ccn(CCO)c1 |  | inactive
37 | Nc1cccc(N)n1 | 0.785% | 
38 | C[Si](C)(C)N[Si](C)(C)C |  | inactive
39 | Cc1ccc(C(C)C)cc1 | -3.12% | 
40 | Cc1ccccc1Cl | -3.08% | 
